According to ChEMBL document CHEMBL4808148, “HDAC6 screening dataset using tau-based substrate in an enzymatic assay yields selective inhibitors and activators” (2021):
Screen size: about 5,600 compounds; about 390 (7%) showed an effect of 50% or more. This excerpt belongs to a sample that is enriched for strong results. Residues, ends and D or L forms follow the SMILES beside them. *: point of attachment. PhAc = O=C(Cc1ccccc1)*

Legend:
[1] = target: T1, Protein deacetylase HDAC6 (Homo sapiens) (UniProt Q9UBN7); settings: at 10 µM
T1 sequence (whole entry): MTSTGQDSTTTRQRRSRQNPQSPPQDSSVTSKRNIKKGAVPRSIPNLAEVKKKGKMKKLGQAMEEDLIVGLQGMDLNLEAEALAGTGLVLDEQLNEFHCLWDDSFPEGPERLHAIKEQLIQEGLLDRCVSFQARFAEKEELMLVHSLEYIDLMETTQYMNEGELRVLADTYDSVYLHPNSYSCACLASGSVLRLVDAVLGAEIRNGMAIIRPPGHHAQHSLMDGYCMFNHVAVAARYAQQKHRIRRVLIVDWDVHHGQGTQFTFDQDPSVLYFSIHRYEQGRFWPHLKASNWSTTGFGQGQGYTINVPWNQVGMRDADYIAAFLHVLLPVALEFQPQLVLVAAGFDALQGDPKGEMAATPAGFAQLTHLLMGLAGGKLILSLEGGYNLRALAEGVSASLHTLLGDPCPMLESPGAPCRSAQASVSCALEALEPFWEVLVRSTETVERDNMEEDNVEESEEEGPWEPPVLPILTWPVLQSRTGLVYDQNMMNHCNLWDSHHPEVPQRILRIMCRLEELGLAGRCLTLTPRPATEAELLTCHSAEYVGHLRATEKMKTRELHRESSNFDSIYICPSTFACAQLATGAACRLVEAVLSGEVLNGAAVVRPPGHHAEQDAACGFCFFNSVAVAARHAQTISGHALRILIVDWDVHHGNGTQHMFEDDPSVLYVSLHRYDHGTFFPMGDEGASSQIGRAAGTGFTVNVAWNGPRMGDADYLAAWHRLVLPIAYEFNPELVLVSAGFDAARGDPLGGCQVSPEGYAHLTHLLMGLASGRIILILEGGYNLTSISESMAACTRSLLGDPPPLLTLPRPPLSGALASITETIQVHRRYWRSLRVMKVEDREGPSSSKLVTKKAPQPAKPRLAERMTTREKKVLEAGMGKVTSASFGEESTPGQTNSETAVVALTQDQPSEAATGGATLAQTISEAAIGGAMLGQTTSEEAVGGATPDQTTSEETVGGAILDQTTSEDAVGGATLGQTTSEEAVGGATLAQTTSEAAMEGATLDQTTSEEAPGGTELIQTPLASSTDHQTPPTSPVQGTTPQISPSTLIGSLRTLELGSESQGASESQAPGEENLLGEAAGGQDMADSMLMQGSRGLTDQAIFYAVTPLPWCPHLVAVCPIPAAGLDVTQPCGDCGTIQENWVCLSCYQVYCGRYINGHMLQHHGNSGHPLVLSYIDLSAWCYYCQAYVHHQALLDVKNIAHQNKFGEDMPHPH

[2] = target: Protein deacetylase HDAC6 (Homo sapiens) (UniProt Q9UBN7); settings: at 10 µM; remark: listed apart in the source

Molecule | inhibition [1] [%] | inhibition [2] [%]
O[C@@](Cc1nc(CC2(C(F)(F)F)CC2)c[nH]1)(c1ccc(-n2cccn2)cc1)C(F)(F)F | -0.94 | –
CC(C)(C)NCC(O)c1cc(Cl)c(N)c(C(F)(F)F)c1 (centres undefined) | 16.6 | –
CC(C)(C)c1ccc(O)cc1 | 17.6 | –
COc1ccc(N(C(=O)Oc2c(C)cccc2C)c2ccnc(Nc3ccc(N4CCN(C)CC4)cc3)n2)c(OC)c1 | 102 | –
C[C@H](/C=C/[C@H](C)C(C)(C)O)[C@H]1CC[C@H]2/C(=C/C=C3C[C@@H](O)C[C@H](O)C3)CCC[C@]12C | 9.32 | –
O=C1c2ccccc2-c2c(NCCc3ccccc3)c(=O)[nH]c3cccc1c23 | 14.4 | –
Oc1cc(CNC(=S)/C=C/c2cc(O)c(O)c(Br)c2)cc(O)c1O | 36 | –
C[C@H](CCC(=O)O)[C@H]1CC[C@H]2[C@@H]3[C@H](O)C[C@@H]4C[C@H](O)CC[C@]4(C)[C@H]3CC[C@]12C | 3.14 | –
CC(C)(C)NCC(O)COc1cc(Cl)ccc1Cl (centres undefined) | 2.55 | –
Cn1cncc1[C@@](N)(c1ccc(Cl)cc1)c1ccc2c(c1)c(-c1cccc(Cl)c1)cc(=O)n2C | -5.64 | –
CCCC(CCC)C(=O)NCc1ccc2c(cnn2-c2ccccc2OC)c1 | -9.99 | –
CC(C)(CO)CCCCCCC(C)(C)CO | 17.3 | –
CC1(CN)Cc2ccccc2C1 | 0.58 | –
Nc1nonc1/C(=N/O)Nc1ccc(F)c(Cl)c1 | 6.27 | –
O=C1C2CC=CCC2C(=O)N1SC(Cl)(Cl)Cl (centres undefined) | 59.5 | –
C[C@]12CCC(=O)C[C@@H]1CC[C@@H]1[C@@H]2CC[C@]2(C)[C@@H](O)CC[C@@H]12 | 6.85 | –
Cc1cc(/C=C2\SC(=O)N(c3ccccc3)C2=O)c(C)n1-c1cccnc1 | 96.7 | –
CC(C)OC(=O)N[C@H]1Cc2c(n(Cc3ccccn3)c3ccc(C#N)cc23)C1 | -8.91 | –
C[C@@H](O[C@H]1OCCN(Cc2nn[nH]c2CN(C)C)[C@H]1c1ccc(F)cc1)c1cc(C(F)(F)F)cc(C(F)(F)F)c1 | 12.9 | –
Cc1ccc(-c2csc(NC(=O)c3ccccc3)n2)c(C)c1 | 61.3 | –
O=C1c2cc(Cl)ccc2OC2CCON12 (centres undefined) | 8.29 | –
CC1(C)OC(=O)C(OCC2CC2)=C1c1ccc(S(C)(=O)=O)cc1 | -6.89 | –
HYALURONIC ACID, CHEMBL5314376 | – | -9.36
COc1ccccc1OC(=O)CNC(=O)Cc1ccc(C(=O)c2ccc(C)cc2)n1C | 27.4 | –
NC(=O)c1[nH]cnc1O | 3.67 | –

Molecule | inhibition [1] [%] | inhibition [2] [%]
CCOc1ccc(/C=C2\NCCc3cc(OCC)c(OCC)cc32)cc1OCC | 7.94 | –
C[C@@H]1CC2C3CCC4=CC(=O)C=C[C@]4(C)[C@@]3(F)[C@@H](O)C[C@]2(C)[C@H]1C(=O)CO (some centres undefined) | 6.55 | –
CC[N+](C)(CC)CCC[n+]1c(-c2ccccc2)c2cc(N)ccc2c2ccc(N)cc21 | 60.2 | –
O=C(NOCCO)c1ccc2cncn2c1Nc1ccc(I)cc1F | 1.39 | –
CC(O)C(CO)NC(=O)C1CSSCC(NC(=O)C(N)Cc2ccccc2)C(=O)NC(Cc2ccccc2)C(=O)NC(Cc2c[nH]c3ccccc23)C(=O)NC(CCCCN)C(=O)NC(C(C)O)C(=O)N1 (centres undefined) | 19.6 | –
COC1/C=C/OC2(C)Oc3c(C)c(O)c4c(O)c(c(/C=N/N=C/N5CCCCC5)c(O)c4c3C2=O)NC(=O)/C(C)=C\C=C\C(C)C(O)C(C)C(O)C(C)C(OC(C)=O)C1C (centres undefined) | 5.78 | –
N#[N+]/C=C(\[O-])CC[C@H](N)C(=O)O | 28.2 | –
Cc1cc2c(F)c(Oc3ncnn4cc(OC[C@@H](C)OC(=O)[C@H](C)N)c(C)c34)ccc2[nH]1 | 48.1 | –
C[C@]12C=CC(=O)N[C@@H]1CC[C@@H]1[C@@H]2CC[C@]2(C)[C@@H](C(=O)Nc3cc(C(F)(F)F)ccc3C(F)(F)F)CC[C@@H]12 | 34.1 | –
Cc1cc(SCc2sc(-c3ccc(C(F)(F)F)c(F)c3)nc2C)ccc1OCC(=O)O | 66.5 | –
O=C(N[C@H]1CN2CCC1CC2)c1c[nH]c2ccsc2c1=O | 10.3 | –
c1cc(Nc2cc(C3CC3)n[nH]2)nc(Nc2ccc3[nH]cnc3c2)n1 | 77.3 | –
CN(C)C(=O)CCSC(SCCC(=O)O)c1cccc(/C=C/c2ccc3ccc(Cl)cc3n2)c1 (centres undefined) | 10.8 | –
O=c1[nH]c(CCl)nc2sc3c(c12)CCCC3 | 83.4 | –
COc1cc(C(=O)c2c(C)oc3c(O)c(OC)ccc23)cc(OC)c1OC | 31.9 | –
C[C@@H](C(=O)O)c1ccc(-c2ccccc2)c(F)c1 | 0.12 | –
COc1cc2c(Oc3ccc4[nH]c(C)cc4c3F)ccnc2cc1OCC1(N)CC1 | 54.9 | –
O=C1CCC2CCC(=O)N12 | 5.05 | –
NC(=S)N/N=C/c1coc2ccccc2c1=O | 54.7 | –
N=C(NCCC[C@H](N)C(=O)O)N[N+](=O)[O-] | 104 | –
N[C@@H](CSCCCO)C(=O)O | 24.6 | –
Cc1cc(O)c2c(c1)C(=O)c1cc(O)cc(O)c1C2=O | 99.6 | –
Oc1ncc(N(CCCl)CCCl)c(O)n1 | 2.6 | –
CCOc1cc(/C=C2/C(=O)N(c3ccccc3)N=C2C)cc(Cl)c1OCC(=O)OC | 101 | –
CCOC(=O)CNC(=O)[C@@H]1CCCN1C(=O)Cc1ccccc1 (PhAc-Pro-Gly-OEt) | 4.19 | –

Molecule | inhibition [1] [%] | inhibition [2] [%]
O=C(OCCN1CCOCC1)c1cccnc1Nc1cccc(C(F)(F)F)c1 | 62 | –
CCc1c2c(nc3ccc(OC(=O)N4CCC(N5CCCCC5)CC4)cc13)-c1cc3c(c(=O)n1C2)COC(=O)[C@]3(O)CC | -2.26 | –
CCc1nc(C)ccc1O | 3.81 | –
O=C(O[C@@H]1Cc2c(O)cc(O)cc2O[C@@H]1c1cc(O)c(O)c(O)c1)c1cc(O)c(O)c(O)c1 | 11.9 | –
C/C(=C(/CCOC(=O)C(C)C)SS/C(CCOC(=O)C(C)C)=C(\C)N(C=O)Cc1cnc(C)nc1N)N(C=O)Cc1cnc(C)nc1N | 9.58 | –
O=C(OCCO)c1ccccc1O | 5.24 | –
CC(C)[C@@H](C)/C=C/[C@@H](C)[C@H]1CC[C@H]2C3=CC=C4C[C@@H](O)CC[C@]4(C)[C@H]3CC[C@]12C | 26.6 | –
CCC(=O)NO | 83.8 | –
CO/N=C(\C(=O)N[C@@H]1C(=O)N2C(C(=O)O)=C(CSc3nc(C)c(CC(=O)O)s3)CS[C@H]12)c1csc(N)n1 | 2.2 | –
O=C(O)Cc1ccc(OCc2ccccc2)c(Cl)c1 | -0.75 | –
Cc1cc(C(=O)Nc2cccc(C(=O)Nc3cccc(C(F)(F)F)c3)c2)on1 | 16.4 | –
O=C(Nc1cc(-c2ccccc2)nn1-c1ccccc1)c1ccc([N+](=O)[O-])cc1 | 23 | –
Cc1ccc([N+](=O)[O-])cc1O | 25.1 | –
O=C(NCCN1CCN(c2ncccn2)CC1)C12CC3CC(CC(C3)C1)C2 | -4.05 | –
COc1ccc(Nc2ccn(-c3ccccc3)n2)cc1 | 101 | –
Cc1ncc([N+](=O)[O-])n1CC(O)CN1CCOCC1 (centres undefined) | -5.36 | –
CN(C)CCC=C1c2ccccc2CCc2ccccc21 | 60.4 | –
COC(=O)[C@H](CC(C)C)NC(=O)[C@H](N)CC(C)C | 10.2 | –
COc1cc(N2CCN(C)CC2)ccc1Nc1ncc2c(n1)N(C)c1ccccc1C(=O)N2C | 0.79 | –
Cc1cc(Nc2cc(C)c(C#N)c(N[C@@H](C)CCCC(C)(C)O)n2)n[nH]1 | 27.9 | –
COc1cc(OCc2cccc(-c3ccccc3)c2C)cc(OC)c1CN1CCCC[C@H]1C(=O)O | 64.2 | –
CN(Cc1cccc(-c2ccccc2)c1)C(=O)Oc1ccc(-c2ccc(C(N)=O)cc2)cc1 | 25.7 | –
CCO[C@@H]1OC(=O)C[C@@H]1NC(=O)[C@@H]1CCCN1C(=O)[C@@H](NC(=O)c1ccc(N)c(Cl)c1)C(C)(C)C | 12.6 | –
CC(=O)Nc1ccc(Cc2ccc(NC(C)=O)cc2)cc1 | 37.1 | –
C[C@H](Cc1ccc2c(c1)OC(C(=O)O)(C(=O)O)O2)NC[C@H](O)c1cccc(Cl)c1 | 16.3 | –

Molecule | inhibition [1] [%] | inhibition [2] [%]
Cc1cc(OCc2nc(-c3ccccc3Cl)cs2)ccc1OCC(=O)O | 33.8 | –
C[S+](CC[C@H](N)C(=O)[O-])C[C@H]1O[C@@H](n2cnc3c(N)ncnc32)[C@H](O)[C@@H]1O (some centres undefined) | 5.35 | –
Oc1ccc(-c2nc3cc(O)cc(Br)c3o2)cc1 | 101 | –
COc1ccn2ncc(-c3nc4[nH]nc(NC(=O)c5ccc(F)cc5)c4cc3F)c2c1 | 1.3 | –
COC1[C@@H](O)[C@@H](O)C(O)[C@H](O)[C@H]1O (some centres undefined) | -3.32 | –
Cc1cccc(/C=N/Nc2cc(N3CCOCC3)n3nc(-c4ccncc4)cc3n2)c1 | -1.46 | –
NC(=O)CN1C=CCC(C(N)=O)=C1 | -1.44 | –
CCOC(=O)c1ccc(-c2ccc(OC(=O)N(C)Cc3cccc(-c4ccncc4)c3)cc2)cc1 | 5 | –
O=C([O-])[C@H]1O[C@H](O)[C@H](O)[C@@H](O)[C@@H]1O.[Na+] | 1.38 | –
COc1cc(C(=O)NCCCCCC(=O)O)cc(OC)c1OC | 0.73 | –
O=C(Nc1ccncc1)C(=O)c1cn(Cc2ccc(Cl)cc2)c2ccccc12 | 11.2 | –
O=C1N=C(N2CCOCC2)CN1c1ccc(Cl)cc1 | 8.65 | –
O=C(Oc1cccc2cccnc12)c1ccccc1 | 87.1 | –
CCCCc1ccc(C(N)=O)nc1 | 32.3 | –
CN[C@@H]1Cc2cccc3[nH]c(=O)n(c23)C1 | 4.82 | –
COc1cc(OC)cc(-c2ccc3c(-c4ccc(F)cc4)n[nH]c3n2)c1 | 81.7 | –
O=C1NC(=S)NC(=O)C1C(=O)Nc1ccccc1 | 96.3 | –
CC(C(=O)O)c1ccc(-c2ccccc2)c(F)c1 (racemic) | 13.4 | –
c1ccc(CNc2ncnc3[nH]cnc23)cc1 | 3.46 | –
Cc1ccnc2c1CCCC2C(N)=S (centres undefined) | -0.81 | –
C[C@H](CCC(=O)O)[C@H]1CC[C@H]2[C@@H]3CC[C@@H]4C[C@H](O)CC[C@]4(C)[C@H]3CC[C@]12C | -5.26 | –
CC12CCC(=O)C=C1CCC1C2[C@@H](O)CC2(C)C1CC[C@]2(O)C(=O)COP(=O)(O)O (some centres undefined) | 2.87 | –
C[C@@H](C1=C(CCN(C)C)Cc2ccccc21)c1ccccn1 | -1.4 | –
CC(C)C[C@H](NC(=O)[C@H](CCCCN)NC(=O)[C@H](CCCNC(=N)N)NC(=O)[C@H](C)NC(=O)[C@H](CO)NC(=O)[C@H](CCCCN)NC(=O)[C@H](CCCNC(=N)N)NC(=O)[C@H](C)NC(=O)CNC(=O)[C@@H](NC(=O)[C@H](Cc1ccccc1)NC(=O)CNC(=O)CNC(=O)[C@@H](N)Cc1ccccc1)[C@@H](C)O)C(=O)N[C@@H](C)C(=O)N[C@@H](CC(N)=O)C(=O)N[C@@H](CCC(N)=O)C(=O)O | 3.21 | –
